Laboratory results reported in PubChem BioAssay.
Activity calls are given as the source filed them.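 Rule for the calls, unless noted: active = inhibition at or above 50% at 10 µM; inactive = inhibition below 50%.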

Assays:
[1] = inhibitors of TNFa-induced NFkB p65 translocation, primary screen, imaging, HUVEC, MLSMR starter and 10KST1 sets (AID 438;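 active = inhibition above 20% together with a positive visual image hit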;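 note: compound added about 3h40 before a 20 min TNFalpha stimulation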;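 for inhibition: signal is the nuclear over cytoplasmic p65 intensity ratio per well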); details: HUVEC TNFa-induced p65 nuclear translocation; cell count: measured here: nuclei count (cytotoxicity indicator), at 2.08 µM unless noted; inhibition: at 2 µM, stronger effect = higher value unless noted
[2] = reduction of polyQ htt aggregates in cells – imaging, exon1htt(103Q)mCFP cells, high-content imaging, primary screen (AID 483;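 active = visual image review flags a hit and inhibition of aggregation exceeds 20%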;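 note: compound exposure lasted 3 days before fixation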;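 for nuclei count: percent of the per-plate median nuclei count of sample wells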); details: exon1htt(103Q)mCFP cell line, aggregate imaging, at 2 µM; inhibition of aggregation: stronger effect = higher value; nuclei count: measured here: cell count, toxicity
[3] = endothelial E-selectin expression blockers – imaging, HUVEC, immunofluorescence, MLSMR starter and 10KST1 sets, primary screen (AID 487;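 active = visually confirmed hit in the image check and inhibition above 20%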;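 for inhibition: signal is fraction of cell area covered by stained E-selectin grains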;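 for nuclei count: 100% = median nuclei count of all wells on the same plate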); details: HUVEC TNFalpha-induced E-selectin immunofluorescence imaging, at 2 µM; inhibition: stronger effect = higher value; nuclei count: measured here: cell number, toxicity
[4] = target: Voltage-gated potassium channel subunit beta-2 (Rattus norvegicus) (UniProt P62483); test: inhibitors of rat Kvbeta2 reductase activity – biochemical, NADPH fluorescence, primary screen (AID 622;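 active = fluorescence slope higher than the sample average by over 3 SD, cut at about -0.22 in these data, passing the limit was not always enough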;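 note: slope of raw intensity against log time taken from 70 to 1610 s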); details: recombinant KvBeta, 4-cyanobenzaldehyde reduction, at 10 µM, stronger effect = higher value
Sequence of Voltage-gated potassium channel subunit beta-2 (Rattus norvegicus) (P62483 whole entry, looked up): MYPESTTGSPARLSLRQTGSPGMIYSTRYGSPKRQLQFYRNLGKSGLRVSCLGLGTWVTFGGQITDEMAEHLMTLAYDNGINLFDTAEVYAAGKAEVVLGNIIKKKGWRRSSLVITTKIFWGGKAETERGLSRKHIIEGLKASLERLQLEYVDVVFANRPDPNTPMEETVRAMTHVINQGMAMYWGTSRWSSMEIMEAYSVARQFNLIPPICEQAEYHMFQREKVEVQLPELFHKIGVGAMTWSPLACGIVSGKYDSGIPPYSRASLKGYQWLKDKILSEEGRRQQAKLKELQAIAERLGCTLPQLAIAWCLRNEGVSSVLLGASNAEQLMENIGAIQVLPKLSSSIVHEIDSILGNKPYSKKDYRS

[5] = target: Voltage-gated potassium channel subunit beta-2 (Rattus norvegicus) (UniProt P62483); test: enhancers of rat Kvbeta2 NADPH turnover – biochemical, NADPH fluorescence, primary screen (AID 623;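 active = NADPH fluorescence slope more negative than the mean of all samples by about 3 SD, 99.7% confidence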;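 note: fluorescence intensity change per second fitted from 20 to 320 s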); details: Recombinant KvBeta, NADPH fluorescence decrease slope, 10 min; at 10 µM; stronger effect = lower value
[6] = target: Muscarinic acetylcholine receptor M4 (Homo sapiens) (UniProt P08173); test: M4-linked GIRK flux change, two-sided – cell-based, HEK293 M4/GIRK, thallium flux, BTC-AM, M4 allosteric agonist project, primary screen (AID 625;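 active = fluorescence slope after compound addition differing from the mean of all tested samples at 99.7% confidence, mostly higher but some lower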;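 note: thallium influx through GIRK channels coupled to M4 in HEK293 cells with BTC-AM dye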); details: at 10 µM, actives lie on both sides
Sequence of Muscarinic acetylcholine receptor M4 (Homo sapiens) (P08173 whole entry, looked up): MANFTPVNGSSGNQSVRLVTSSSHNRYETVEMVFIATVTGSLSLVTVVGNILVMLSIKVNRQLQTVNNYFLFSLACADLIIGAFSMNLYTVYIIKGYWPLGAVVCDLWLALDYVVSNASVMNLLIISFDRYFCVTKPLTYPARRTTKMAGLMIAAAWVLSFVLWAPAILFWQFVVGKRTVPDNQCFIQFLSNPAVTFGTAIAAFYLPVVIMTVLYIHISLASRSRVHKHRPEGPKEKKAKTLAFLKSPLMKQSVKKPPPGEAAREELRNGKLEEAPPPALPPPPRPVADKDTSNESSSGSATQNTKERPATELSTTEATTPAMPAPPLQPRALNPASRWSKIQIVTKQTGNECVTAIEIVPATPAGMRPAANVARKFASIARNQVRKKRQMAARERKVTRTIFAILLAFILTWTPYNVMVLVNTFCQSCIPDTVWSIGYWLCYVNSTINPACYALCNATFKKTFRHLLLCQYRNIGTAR

[7] = blockers of RIG-like receptor reporter activation – cell-based, Sendai virus stimulus, luciferase, 10K MLSCN set, TLR/RLR signaling modifier project, primary screen (AID 602276); details: HEK293 RL24 IRF3 luciferase reporter, at 10 µM, stronger effect = higher value;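 note: firefly luciferase from ISG56 promoter only with Renilla not read in this screen; 0% = Sendai virus plus DMSO and 100% = medium plus DMSO without virus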
[8] = TLR3 IRF3 reporter activation blockers – cell-based, poly I:C stimulus, luciferase, 10K MLSCN set, primary screen (AID 602277;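 active = inhibition of the reporter signal at or above 50%; inactive = inhibition below 50%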); details: HEK293-TLR3 RL24 IRF3 luciferase reporter, at 10 µM, stronger effect = higher value
[9] = target: Alpha-2C adrenergic receptor (Homo sapiens) (UniProt P18825); test: compounds altering alpha2C-coupled GIRK flux – cell-based, HEK293 alpha2C/GIRK1/2, thallium flux, primary screen (AID 624;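 active = fluorescence slope after compound addition differing from the mean of all screened samples at 99.7% confidence, in either direction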;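 note: slope of fluorescence ratio to pre-addition baseline per second over 15 to 24 s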); details: thallium flux BTC fluorescence, at 10 µM, actives lie on both sides
Sequence of Alpha-2C adrenergic receptor (Homo sapiens) (P18825 whole entry, looked up): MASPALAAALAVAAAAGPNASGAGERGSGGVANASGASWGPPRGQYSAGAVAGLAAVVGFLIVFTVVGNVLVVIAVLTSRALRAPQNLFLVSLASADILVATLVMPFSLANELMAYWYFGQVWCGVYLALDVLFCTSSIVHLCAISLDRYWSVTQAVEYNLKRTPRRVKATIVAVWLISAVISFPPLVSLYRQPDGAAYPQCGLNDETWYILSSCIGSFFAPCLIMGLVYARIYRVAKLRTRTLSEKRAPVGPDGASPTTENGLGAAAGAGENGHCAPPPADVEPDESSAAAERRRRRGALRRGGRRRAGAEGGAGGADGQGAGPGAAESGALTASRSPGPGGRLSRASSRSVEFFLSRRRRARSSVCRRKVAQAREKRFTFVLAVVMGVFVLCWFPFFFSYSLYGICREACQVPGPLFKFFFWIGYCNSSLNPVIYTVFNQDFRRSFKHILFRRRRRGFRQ

[10] = inhibitors of larval lipid processing in zebrafish, primary screen, whole organism, PED6 fluorescence, gall bladder and intestine (AID 686;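 active = a full or partial loss of lipid-probe fluorescence in the fish gall bladder, intestine or both, judged by eye; inactive = no fluorescence loss, or compound toxic to the fish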;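 note: larvae 5 to 7 days old with five fish per well; signal comes from phospholipase A2 cleavage of quenched PED6 carried via bile; overnight exposure to compound and PED6 before scoring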); details: Zebrafish larvae PED6 lipid processing, fluorescence scoring
[11] = loss of swimming-algae plug formation – whole organism, Chlamydomonas reinhardtii, WT vs cilia-less mutant, absorbance, 96-well, primary screen (AID 463189;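 active = inhibition at or above 50% relative to wild type and mutant plate controls; inactive = inhibition below 50%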;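 note: 0% = wild type cc124 cells in DMSO and 100% = ciliumless bld1 mutant cells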); details: Chlamydomonas reinhardtii gravitaxis, OD600 absorbance, 2 days; at 10 µM; stronger effect = higher value

In the case of `O=C(CN1CCN(Cc2cccc(Cl)c2)C1=O)N1CCC2(CC1)OCCO2`, the cell count [1] is reported as 363, the inhibition [1] is reported as 1.1% (inactive) and the inhibition of aggregation [2] is reported as 19.2% (inactive). The nuclei count [2] was 73.9%, the inhibition [3] was 26.2% (inactive) and the nuclei count [3] was 111%. The fluorescence slope [4] was -0.578 (inactive), the NADPH fluorescence slope [5] was -1.5e-05 (inactive) and the fluorescence slope [6] was 0.00798 (inactive). For the same compound, the inhibition [7] was 4.07% (inactive) and the inhibition [8] was 14% (inactive).
In the case of `O=C1CC(c2ccccc2)CC(O)=C1C=NCCN1CCN(C(=O)Cc2ccccc2)CC1` (stereo not given), the cell count [1] is reported as 450, the inhibition [1] is reported as 2.9% (inactive) and the inhibition of aggregation [2] is reported as 8.6% (inactive). The nuclei count [2] was 92.1%, the inhibition [3] was -82.2% (inactive) and the nuclei count [3] was 115%. The fluorescence slope [4] was -0.529 (inactive), the NADPH fluorescence slope [5] was 3.3e-05 (inactive) and the slope [9] was 0.00558 (inactive). For the same compound, the inhibition [7] was 17.1% (inactive) and the inhibition [8] was 25.9% (inactive).
For `O=C(Cn1cc(C(=O)c2ccccc2)c2ccccc21)NCc1ccco1`, the cell count [1] was 229, the inhibition [1] was -1.4% (inactive) and the inhibition of aggregation [2] was 3.1% (inactive). The nuclei count [2] was 89.8%, the inhibition [3] was -0.3% (inactive) and the nuclei count [3] was 103%. For the same compound, the fluorescence slope [4] was -0.567 (inactive), the NADPH fluorescence slope [5] was -1.5e-05 (inactive) and the fluorescence slope [6] was 0.00474 (inactive). For the same compound, the inhibition [7] was -5.96% (inactive) and the inhibition [8] was -16.8% (inactive).
For `NC(=O)CSP(=O)(c1ccccc1)c1ccccc1`, the cell count [1] was 427, the inhibition [1] was -3.5% (inactive) and the inhibition of aggregation [2] was 4.2% (inactive). For the same compound, the nuclei count [2] was 110%, the inhibition [3] was -31.5% (inactive) and the nuclei count [3] was 105%. The fluorescence slope [4] was -0.541 (inactive), the NADPH fluorescence slope [5] was -3.8e-05 (inactive) and the fluorescence slope [6] was 0.00487 (inactive). The inhibition [7] was 6.33% (inactive) and the inhibition [8] was 18.3% (inactive).
In the case of `COc1ccccc1CN1CCN(C(=O)Cc2ccccc2)CC1`, the cell count [1] is reported as 466, the inhibition [1] is reported as 5.9% (inactive) and the inhibition of aggregation [2] is reported as 2.7% (inactive). For the same compound, the nuclei count [2] was 101%, the inhibition [3] was 18.9% (inactive) and the nuclei count [3] was 112%. The fluorescence slope [4] was -0.326 (inactive), the NADPH fluorescence slope [5] was 3.1e-06 (inactive) and the slope [9] was 0.00694 (inactive). The outcome [10] was “inactive”, the inhibition [7] was -1.53% (inactive) and the inhibition [8] was 3.43% (inactive).
For `O=P(O)(O)C(Cl)(Cl)P(=O)(O)O`, the inhibition [11] was 8.57% (inactive).
In the case of `NC(C(=O)O)c1cc(=O)[nH]o1` (stereo not given), the inhibition [11] is reported as 6.42% (inactive).
In the case of `CC(=O)N1CC(=O)Nc2ccc(Cl)cc2C1c1ccc(F)cc1` (stereo not given), the cell count [1] is reported as 416, the inhibition [1] is reported as 20.8% (inactive) and the inhibition of aggregation [2] is reported as -6.1% (inactive). The nuclei count [2] was 103%, the inhibition [3] was -45.1% (inactive) and the nuclei count [3] was 105%. The fluorescence slope [4] was -0.569 (inactive), the NADPH fluorescence slope [5] was -1.5e-05 (inactive) and the fluorescence slope [6] was 0.00574 (inactive). For the same compound, the inhibition [7] was -2.3% (inactive) and the inhibition [8] was -0.788% (inactive).
In the case of `O=C(CN1C(=O)CN=C(c2ccccc2)c2ccccc21)NCc1ccco1`, the cell count [1] is reported as 519, the inhibition [1] is reported as -2.9% (inactive) and the inhibition of aggregation [2] is reported as -13.4% (inactive). For the same compound, the nuclei count [2] was 99.4%, the inhibition [3] was -66.7% (inactive) and the nuclei count [3] was 142%. The fluorescence slope [4] was -0.571 (inactive), the NADPH fluorescence slope [5] was -6.4e-05 (inactive) and the fluorescence slope [6] was 0.00595 (inactive). The inhibition [7] was -12.7% (inactive) and the inhibition [8] was -12.1% (inactive).
